This note sets out measurements from PubChem BioAssay (NCATS).

Assay [1] has as its target Cytochrome P450 2C9 (Homo sapiens) (UniProt P11712). Kind of assay: Cytochrome P450 family 2 subfamily C member 9 (CYP2C9) small molecule antagonists: luciferase biochemical (cell-free) qHTS assay (AID 1645842; active = well fitted curve in the direction sought with a large enough effect in the repeat runs; an effect the other way counts as inactive or inconclusive; note: potency is the fitted concentration of half-maximal effect; nearly all actives have a fitted effect of over 55% in size). In a few lines:
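Luminescence, after 20 min with luciferin detection reagent, reflected CYP2C9 turnover during a 1 h NADPH-driven reaction at 37C. Enzyme-substrate mix contained 0.4% bovine serum albumin and was preincubated with compound 10 min at room temperature.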
Background: Quantitative high-throughput screening tests each substance at several concentrations.

A further assay concerns SKOV3. Kind of assay: Primary qHTS to identify gynecologic anti-cancer compounds using libraries of approved drugs and bioactive compounds (AID 1345084). For activity change, negative = cytotoxicity: % is set by controls: 0 for no effect and ±100 for the full control effect. Note: nearly all actives have a fitted effect of over 55% in size. Note: potency is the fitted concentration of half-maximal effect. As to conditions: Gynecologic cancer cell panel viability, ATPlite luminescence, 48 h; series mostly up to 57.5 µM. A digest of the protocol:
(§1)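 Cells, 1,000 per well, were allowed to settle for 16 h at 37 C before compound addition. Five concentrations were tested for 48 h, and viability was read by ATPlite luminescence after 15 min at room temperature.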

Assay [2] deals with Cytochrome P450 2D6 (Homo sapiens) (UniProt P10635). In words: Cytochrome P450 family 2 subfamily D member 6 (CYP2D6) small molecule antagonists: luciferase biochemical (cell-free) qHTS assay (AID 1645840; active = well fitted curve in the direction sought with a large enough effect in the repeat runs; an effect the other way counts as inactive or inconclusive; note: nearly all actives have a fitted effect of over 55% in size; note: potency is the fitted concentration of half-maximal effect). A digest of the protocol: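 P450-Glo luminescent screen: recombinant CYP2D6 enzyme–proluciferin substrate mix preincubated with compound 10 min at room temperature, then NADPH regeneration added for 1 h at room temperature. Detection reagent added for 20 min; luciferin light read as relative luminescence units.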

The test system of another assay is CAOV3. Kind of assay: Primary qHTS to identify gynecologic anti-cancer compounds using libraries of approved drugs and bioactive compounds (AID 1345084). For activity change, negative = cytotoxicity: % is set by controls: 0 for no effect and ±100 for the full control effect. Note: nearly all actives have a fitted effect of over 55% in size. Note: potency is the fitted concentration of half-maximal effect. Conditions: Gynecologic cancer cell panel viability, ATPlite luminescence, 48 h; series mostly up to 57.5 µM. A digest of the protocol: as §1
For a further assay, the system named is Tov-21-G. Described as above. Conditions: Gynecologic cancer cell panel viability, ATPlite luminescence, 48 h; series mostly up to 57.5 µM. In a few lines:
as §1
On the technique in general: ATP-based viability assays read luminescence as a measure of living cells.

Assay [3] deals with Catechol O-methyltransferase (Homo sapiens) (UniProt P21964). Kind of assay: Confirmatory Screen for Target Class Profiling of Small Molecule Inhibitors of Methyltransferases (AID 1745852). For activity change, negative = inhibition: % is set by controls: 0 for no effect and ±100 for the full control effect. As to conditions: MTase-Glo luminescence, SAH detection, recombinant enzyme; measured here: COMT max response; stronger effect = lower value.
Assay [4] has as its target Guanidinoacetate N-methyltransferase (Homo sapiens) (UniProt Q14353). The assay is described as above. As to conditions: activity change, negative = inhibition: at 57.3 µM (top of the series) unless noted.
The target in assay [5] is Nicotinamide N-methyltransferase (Homo sapiens) (UniProt P40261). The assay is described as above. As to conditions: MTase-Glo luminescence, SAH detection, recombinant enzyme; measured here: NNMT max response; stronger effect = lower value.
Assay [6] has as its target Phenylethanolamine N-methyltransferase (Homo sapiens) (UniProt P11086). The assay is described as above. Conditions: MTase-Glo luminescence, SAH detection, recombinant enzyme; measured here: PNMT max response; stronger effect = lower value.
Assay [7] deals with Luciferin 4-monooxygenase (Photinus pyralis) (UniProt P08659). Kind of assay: Biochemical firefly luciferase enzyme assay for NPC (AID 624030).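 Note: purified P. pyralis luciferase at 10 nM with luciferin and ATP substrate; 0% = DMSO and -100% = full luciferase inhibition by PTC124 control; nearly all actives have a fitted effect of over 70% in size.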 A digest of the protocol:
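Direct inhibition of firefly luciferase enzyme (10 nM final, 50 mM Tris Acetate) assessed by luminescence within 5 minutes. Percent activity scaled between DMSO and PTC124 positive control, with concentration-effect curves classified by fit quality and response.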

A short description of assay [8]: qHTS Assay for Identifying Gametocytocidal Compounds (AID 743244).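 Note: % is set by controls: 0 for no effect and ±100 for the full control effect; actives lower the fluorescent signal which means gametocytes are killed.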 Conditions: P. falciparum 3D7 stage III-V gametocytes, alamarBlue, 72 h; max response: stronger effect = lower value. In a few lines:
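P. falciparum 3D7 stage III–V gametocytes (20,000 cells/well) were exposed to compounds for 72 h at 37 °C, 5% CO2. AlamarBlue was then added for 24 h; decreased resorufin fluorescence (Ex 525/Em 598 nm) indicated loss of viability.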

Assay [9] is described as follows: Drug repurposing screens with cells derived from glioblastoma tumor samples (AID 1345199). Note: nearly all actives have a fitted effect of over 40% in size. Note: potency is the fitted concentration of half-maximal effect. As to conditions: GBM patient neurospheres viability, ATP luminescence, 48 h. A digest of the protocol:
(§2)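 Four patient lines of CD133+ GBM neurospheres were screened at several concentrations; hits were retested in those lines plus three slower-growing GBM lines, using 48-hour treatment and ATP-based viability.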

For another assay, the system named is astro. Described as above. Conditions: viability, ATP luminescence, 48 h; series mostly up to 45.9 µM. A digest of the protocol:
as §2

The next assay concerns PA-1. Kind of assay: Primary qHTS to identify gynecologic anti-cancer compounds using libraries of approved drugs and bioactive compounds (AID 1345084). For activity change, negative = cytotoxicity: % is set by controls: 0 for no effect and ±100 for the full control effect. Note: nearly all actives have a fitted effect of over 55% in size. Note: potency is the fitted concentration of half-maximal effect. As to conditions: Gynecologic cancer cell panel viability, ATPlite luminescence, 48 h; series mostly up to 57.5 µM. In a few lines: as §1
Assay [10] in a line: P-glycoprotein substrates identified in KB-3-1 adenocarcinoma cell line, qHTS therapeutic library screen (AID 1346986).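 Note: potency is the fitted concentration of half-maximal effect; potency is for cytotoxicity meaning loss of cell viability; nearly all actives have a fitted effect of over 60% in size.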 A digest of the protocol: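 Counter-screen: cherry-picked hits retested in the KB pair and in HEK-293 pcDNA/MDR-19 cells ± tariquidar. Primary screen used 72 h CellTiter-Glo viability in KB-3-1 and KB-8-5-11.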
A short description of assay [11]: Primary redox qHTS assay for identification of artifact compounds. (AID 1845223).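 Note: 0% = DMSO and 100% = reference compound.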 In a few lines:
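Amplex Red (25 uM) and HRP (250 mU/mL) in HBSS, with compounds for 15 min, then 250 uM DTT for 30 min, room temperature, dark. Fluorescence 525/598 nm read; normalized to DMSO and 10 uM DA3003; Hill fit.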

Setting [12] is: at 45.9 µM (top of the series), tumour line B.
Setting [13] is: at 45.9 µM (top of the series), tumour line D.
Setting [14] is: at 46.1 µM (top of the series), tumour line C.

Inconclusive results are not listed. Activity calls are given as the source filed them. Unless noted, calls come from the whole dose curve; as a rule, active = well fitted curve in the direction sought with a large enough effect; inconclusive = small, poorly fitted or top-dose-only effect, or another doubt; inactive = no such curve, though single readings can be large; an effect the other way counts as inactive or inconclusive.

Cytochrome P450 2D6 (Homo sapiens), sequence (P10635 whole entry, looked up): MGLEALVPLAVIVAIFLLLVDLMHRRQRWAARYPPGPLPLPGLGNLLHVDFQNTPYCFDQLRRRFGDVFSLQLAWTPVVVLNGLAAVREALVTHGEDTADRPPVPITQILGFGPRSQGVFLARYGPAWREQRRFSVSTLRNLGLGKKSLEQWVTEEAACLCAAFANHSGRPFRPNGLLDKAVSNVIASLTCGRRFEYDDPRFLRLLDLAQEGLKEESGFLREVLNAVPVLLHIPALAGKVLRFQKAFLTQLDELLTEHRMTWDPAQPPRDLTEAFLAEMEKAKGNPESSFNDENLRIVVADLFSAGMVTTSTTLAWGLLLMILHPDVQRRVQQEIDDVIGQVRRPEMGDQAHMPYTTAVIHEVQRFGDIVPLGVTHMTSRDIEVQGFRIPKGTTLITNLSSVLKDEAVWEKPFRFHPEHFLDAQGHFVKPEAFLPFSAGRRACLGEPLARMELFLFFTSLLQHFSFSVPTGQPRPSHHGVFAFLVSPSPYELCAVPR
Cytochrome P450 2C9 (Homo sapiens), sequence (P11712 whole entry, looked up): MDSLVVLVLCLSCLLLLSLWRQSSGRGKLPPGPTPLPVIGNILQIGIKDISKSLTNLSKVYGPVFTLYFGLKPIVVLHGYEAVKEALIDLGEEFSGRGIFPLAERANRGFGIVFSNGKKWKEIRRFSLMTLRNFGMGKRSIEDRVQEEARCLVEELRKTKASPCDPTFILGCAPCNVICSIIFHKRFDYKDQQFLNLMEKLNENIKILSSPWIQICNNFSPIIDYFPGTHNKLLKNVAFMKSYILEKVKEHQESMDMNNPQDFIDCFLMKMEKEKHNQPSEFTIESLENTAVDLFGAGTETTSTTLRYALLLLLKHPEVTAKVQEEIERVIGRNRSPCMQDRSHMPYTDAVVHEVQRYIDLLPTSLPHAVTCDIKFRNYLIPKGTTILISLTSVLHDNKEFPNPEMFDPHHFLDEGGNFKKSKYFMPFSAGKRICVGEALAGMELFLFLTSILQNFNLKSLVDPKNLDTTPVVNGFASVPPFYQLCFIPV
Nicotinamide N-methyltransferase (Homo sapiens), sequence (P40261 whole entry, looked up): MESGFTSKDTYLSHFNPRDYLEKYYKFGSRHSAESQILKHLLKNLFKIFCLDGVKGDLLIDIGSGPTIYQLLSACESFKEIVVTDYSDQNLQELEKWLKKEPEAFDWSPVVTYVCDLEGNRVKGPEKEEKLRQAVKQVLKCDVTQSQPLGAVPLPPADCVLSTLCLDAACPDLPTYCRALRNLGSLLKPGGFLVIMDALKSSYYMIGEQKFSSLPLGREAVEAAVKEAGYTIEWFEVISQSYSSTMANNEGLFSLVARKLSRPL
Phenylethanolamine N-methyltransferase (Homo sapiens), sequence (P11086 whole entry, looked up): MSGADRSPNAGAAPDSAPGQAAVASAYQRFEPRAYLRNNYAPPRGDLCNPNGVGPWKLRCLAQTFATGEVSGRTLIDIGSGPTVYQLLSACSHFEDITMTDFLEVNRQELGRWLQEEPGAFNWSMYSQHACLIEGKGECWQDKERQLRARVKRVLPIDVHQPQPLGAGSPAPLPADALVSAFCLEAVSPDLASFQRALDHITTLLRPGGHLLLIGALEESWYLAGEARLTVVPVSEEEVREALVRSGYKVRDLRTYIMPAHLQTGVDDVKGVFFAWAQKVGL
Catechol O-methyltransferase (Homo sapiens), sequence (P21964 whole entry, looked up): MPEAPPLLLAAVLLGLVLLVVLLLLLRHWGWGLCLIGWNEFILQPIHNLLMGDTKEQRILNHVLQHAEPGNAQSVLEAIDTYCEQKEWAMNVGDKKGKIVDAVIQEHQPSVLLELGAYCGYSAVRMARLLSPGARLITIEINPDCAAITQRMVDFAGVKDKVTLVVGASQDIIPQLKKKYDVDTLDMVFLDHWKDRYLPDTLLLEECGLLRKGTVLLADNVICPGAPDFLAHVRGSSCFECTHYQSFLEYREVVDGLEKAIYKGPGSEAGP
Luciferin 4-monooxygenase (Photinus pyralis), sequence (P08659 whole entry, looked up): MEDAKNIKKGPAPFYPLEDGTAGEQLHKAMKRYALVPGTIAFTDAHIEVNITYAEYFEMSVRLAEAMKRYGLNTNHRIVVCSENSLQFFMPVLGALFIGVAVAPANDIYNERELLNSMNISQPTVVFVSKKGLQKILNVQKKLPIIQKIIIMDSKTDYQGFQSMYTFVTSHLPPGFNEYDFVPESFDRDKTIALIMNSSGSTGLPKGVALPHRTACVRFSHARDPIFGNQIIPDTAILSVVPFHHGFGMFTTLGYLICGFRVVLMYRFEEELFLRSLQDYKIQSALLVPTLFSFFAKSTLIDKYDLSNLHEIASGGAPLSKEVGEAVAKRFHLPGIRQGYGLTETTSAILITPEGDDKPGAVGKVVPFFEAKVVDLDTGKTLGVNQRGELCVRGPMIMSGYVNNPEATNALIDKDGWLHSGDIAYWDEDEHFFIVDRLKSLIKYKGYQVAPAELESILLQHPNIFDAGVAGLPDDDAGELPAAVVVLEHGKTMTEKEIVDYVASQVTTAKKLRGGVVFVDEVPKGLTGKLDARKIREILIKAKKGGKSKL

Regarding `COc1ccc(-c2cc(C(O)C3CCCCN3)c3ccccc3n2)cc1` (centres undefined), the Potency is 10.7 µM (active) in [1] and 28.2 µM (active) in the assay with SKOV3.

In the case of `FC(F)(F)c1ccc(CNc2ccc(Cc3c[nH]c4ncccc34)cn2)cc1`, the figures for the Potency in assay [2] and in assay [1] were 0.19 µM (active) and 1.2 µM (active), respectively. Also, the Potency result with CAOV3 and with Tov-21-G was “inactive” throughout.

`COc1ccc(NC(=O)N2CCc3c2ccc2ccccc32)cc1N1CCN(C)CC1`: the Potency in assay [2] is 19 µM (active). In the assay on Tov-21-G, the Potency result is “inactive”.

`CN(C)CCCCCCNC(=O)c1cccc(-c2cc(O)c3ncccc3c2)c1`: the activity in [3] is -95.5%; in assay [5] it was -1.3%; in [6], 4.93%. This molecule also had an activity change, negative = inhibition in [4] of 6.43%. In addition, the Potency entry in the assay with CAOV3 and in the assay on SKOV3 was “inactive” each time.

For `CCOC(=O)CN[C@@H](C(=O)N1CC[C@H]1C(=O)NCc1ccc(/C(N)=N/O)cc1)C1CCCCC1`, the Potency result (in assay [7]; in the assay on astro) was “inactive” in each case. In [8], the max response is 9.4% (inactive). The activity, negative = cell killing in assay [9] (setting [12]) is -9.76% (inactive); in assay [9] (setting [13]), -14.5% (inactive); in assay [9] (at 46 µM (top of the series), tumour line A), -18.3% (inactive); in assay [9] (setting [14]), -15.2% (inactive).

`CC[C@]1(O)C[C@H]2CN(CCC3C(=Nc4ccccc43)[C@@](C(=O)OC)(c3cc4c(cc3OC)N(C)[C@H]3[C@@](O)(C(N)=O)[C@H](O)[C@]5(CC)C=CCN6CC[C@]43[C@@H]65)C2)C1` (some centres undefined): in the assay with CAOV3, the Potency result is “inactive”. Also, the results for the Potency with PA-1 and with Tov-21-G were 0.1 µM (active) and 316 nM (active), respectively.

With `COc1ccccc1-c1cc(Nc2cccc(CS(N)(=O)=O)c2)ncn1`, the Potency in assay [10] was 11.6 µM (active); in assay [1], 9.52 µM (active); in the assay with PA-1, 22.4 µM (active). Also, the Potency entry in assay [2] is “inactive”.

Consider `N#Cc1cccc(C#N)c1-c1nc2c3ccccc3c3cc(Cl)ccc3c2[nH]1`, for which the Potency result in the assay on CAOV3, in the assay with PA-1 and in the assay on Tov-21-G was “inactive” throughout.

As for `CCOc1cc(CNC2CCCC2)cc(Cl)c1OCc1ccc(Cl)cc1`, the Potency in assay [2] was 1.51 µM (active); in assay [1] it was 19 µM (active). In addition, the Potency result in [11] is “inactive”.

For `NC(=Nc1ccc(CCNCc2cccc(Cl)c2)cc1)c1cccs1`, the Potency in assay [1] is 12 µM (active). For the same molecule, the Potency entry in the assay on PA-1 and in the assay on Tov-21-G was “inactive” each time.

As to `CC1CCC2(NC1)OC1CC3C4CC=C5CC(O[C@@H]6O[C@H](CO)[C@@H](O[C@@H]7O[C@@H](C)[C@H](O)[C@@H](O)[C@H]7O)[C@H](O)[C@H]6O[C@@H]6O[C@@H](C)[C@H](O)[C@@H](O)[C@H]6O)CCC5(C)C4CCC3(C)C1C2C` (some centres undefined), the activity change, negative = cytotoxicity in the assay on Tov-21-G is -23.3% [at 11.6 µM] (inactive).

In the case of `C[N+]1(C)CCN(CC(O)(c2ccccc2)C2CCCCC2)CC1` (centres undefined), the max response in assay [8] was -2.89% (inactive). The activity, negative = cell killing in [9] (setting [12]) was 4.18% (inactive); in [9] (setting [13]), -11.4% (inactive); in assay [9] (setting [14]) it was 3.68% (inactive). Moreover, the Potency entry in the assay on astro was “inactive”.

On to `O=C(NCCc1c[nH]c2ccc(O)cc12)c1ccc2ccccc2c1O`, for which, in assay [10], the Potency is 8.2 µM (active).

Turning to `C=C1/C(=C\C=C2/CCC[C@]3(C)[C@@H]([C@H](C)OCCC(C)(C)O)CC[C@@H]23)C[C@@H](O)C[C@@H]1O`, in [8], the max response is -1.53% (inactive). In addition, the activity, negative = cell killing was -19.1% (inactive) in [9] (setting [12]), -17.2% (inactive) in [9] (setting [13]) and -27.4% (inactive) in [9] (setting [14]). In addition, the Potency in [9] (tumour line A) is 25.1 µM (active).
